Assay [1] in a line: qHTS assay to identify small molecule agonists of the vitamin D receptor (VDR) signaling pathway - cell viability counter screen (AID 743224; active = well fitted curve in the direction sought with a large enough effect in the repeat runs; an effect the other way counts as inactive or inconclusive; also: nearly all actives have a fitted effect of over 50% in size; also: potency is read from the fitted curve at half-maximal effect; as to activity change, negative = cytotoxicity: series mostly up to about 63 µM; % is scaled to controls: 0 for no effect and ±100 for the full control effect). The essentials: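 Viability is measured in the same wells as the VDR-bla reporter assay: after 16 h compound treatment and 2 h substrate loading, CellTiter-Glo is added and luminescence read 30 min later.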
(In general: In qHTS, concentration-response curves come from the screen itself.)

Assay [2] can be described thus: qHTS assay to identify small molecule agonists of the endoplasmic reticulum stress response signaling pathway (AID 1159516; active = well fitted activation curve with a large enough effect in the signal ratio in the repeat runs, not every such curve was filed as active; the % refers to the signal ratio; also: potency is read from the fitted curve at half-maximal effect; as to activation: % is scaled to controls: 0 for no effect and ±100 for the full control effect). Summed up: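 Tox21 10K library screened in quantitative HTS format on ESRE-bla HeLa cells, a beta-lactamase reporter under ER stress response element control; 5 hr treatment, FRET read.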
Assay [3] can be described thus: qHTS assay to identify small molecule agonists of the endoplasmic reticulum stress response signaling pathway - cell viability counter screen (AID 1159517). Also: series mostly up to about 61 µM; % is scaled to controls: 0 for no effect and ±100 for the full control effect; nearly all actives have a fitted effect of over 50% in size. The essentials:
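CellTiter-Glo was added to wells already read for beta-lactamase FRET, and luminescence was recorded 30 min later. Cells: ESRE-bla HeLa, 1,500 per well, compound exposure 5 hr at 37 C.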

Assay [4] is described as follows: qHTS assay to identify small molecule antagonists of the retinoid-related orphan receptor gamma (ROR-gamma) signaling pathway - cell viability counter screen (AID 1159520; active = well fitted curve in the direction sought with a large enough effect in the repeat runs; an effect the other way counts as inactive or inconclusive; also: % is scaled to controls: 0 for no effect and ±100 for the full control effect; nearly all actives have a fitted effect of over 50% in size). Summed up: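 Tet-on ROR gamma CHO cells (1,000/well) were plated 4 hr, given compounds in DMSO for 2 hr at 37 C, then induced with 1 uM final doxycycline for 16 hr. Viability was read as ATP by CellTiter-Glo luminescence after 30 min.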

Assay [5] deals with Nuclear receptor ROR-gamma (Homo sapiens) (UniProt P51449). Put plainly: qHTS assay to identify small molecule antagonists of the retinoid-related orphan receptor gamma (ROR-gamma) signaling pathway (AID 1159521; active = well fitted curve in the direction sought with a large enough effect in the repeat runs; an effect the other way counts as inactive or inconclusive; also: nearly all actives have a fitted effect of over 50% in size; also: potency is read from the fitted curve at half-maximal effect). The essentials:
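Screening format: cell-based luciferase reporter in CHO cells with doxycycline-inducible RORγ. Compound pre-exposure lasts 2 h, doxycycline is 1 uM final, induction runs 16 h at 37 C, and ONE-Glo luminescence is read.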

A short description of assay [6]: qHTS assay to identify small molecule agonists of the AP-1 signaling pathway (AID 1159526). Also: potency is read from the fitted curve at half-maximal effect. As to activation: % is scaled to controls: 0 for no effect and ±100 for the full control effect.
The nature of assay [7]: qHTS assay to identify small molecule agonists of the NFkB signaling pathway - cell viability counter screen (AID 1159515). Also: nearly all actives have a fitted effect of over 55% in size. Also: potency is read from the fitted curve at half-maximal effect. Summed up: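 Multiplexed viability readout: after the 5 hr compound exposure and 1.5 hr FRET substrate step, CellTiter-Glo reagent went into the same NFkB-bla ME-180 wells; ATP luminescence was measured after 30 min at room temperature.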
The target of assay [8] is Retinoic acid receptor RXR-alpha (Homo sapiens) (UniProt P19793). Put plainly: qHTS assay to identify small molecule agonists of the RXR signaling pathway (AID 1159527). Also: % is scaled to controls: 0 for no effect and ±100 for the full control effect; nearly all actives have a fitted effect of over 35% in size. Summed up:
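Fluorescence ratio readout (460 vs 530 nm) from GeneBLAzer RXR-alpha HEK 293T cells after 16 hr compound treatment; cells seeded 5 hr beforehand in low-serum, charcoal-stripped medium.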

Assay [9] can be described thus: qHTS assay to identify small molecule antagonists of the vitamin D receptor (VDR) signaling pathway - cell viability counter screen (AID 743225; active = well fitted curve in the direction sought with a large enough effect in the repeat runs; an effect the other way counts as inactive or inconclusive). The essentials: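 In this counter screen, VDR-bla HEK 293T cells receive test compound plus 3 nM final calcitriol for 16 h at 37C. Room-temperature steps of 2 h with the beta-lactamase substrate, then 30 min with CellTiter-Glo, precede the luminescence read.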

Assay [10] in a line: qHTS assay to identify small molecule agonists of the AP-1 signaling pathway - cell viability counter screen (AID 1159525). Also: nearly all actives have a fitted effect of over 55% in size. Summed up:
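ME-180 AP-1-bla, 2500 cells/well, Opti-MEM + 0.5% dialyzed FBS; overnight 37 °C; cpd 15-pt titration, 5 h 37 °C; CellTiter-Glo 30 min RT; luminescence read; normalised to TOAB and DMSO controls.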

Records with an inconclusive call do not appear. A number with no mark means an inactive call. Activity calls are given as the source filed them. Unless noted, calls follow the shape of the full dose curve.

Retinoic acid receptor RXR-alpha (Homo sapiens), sequence (P19793 whole entry, looked up): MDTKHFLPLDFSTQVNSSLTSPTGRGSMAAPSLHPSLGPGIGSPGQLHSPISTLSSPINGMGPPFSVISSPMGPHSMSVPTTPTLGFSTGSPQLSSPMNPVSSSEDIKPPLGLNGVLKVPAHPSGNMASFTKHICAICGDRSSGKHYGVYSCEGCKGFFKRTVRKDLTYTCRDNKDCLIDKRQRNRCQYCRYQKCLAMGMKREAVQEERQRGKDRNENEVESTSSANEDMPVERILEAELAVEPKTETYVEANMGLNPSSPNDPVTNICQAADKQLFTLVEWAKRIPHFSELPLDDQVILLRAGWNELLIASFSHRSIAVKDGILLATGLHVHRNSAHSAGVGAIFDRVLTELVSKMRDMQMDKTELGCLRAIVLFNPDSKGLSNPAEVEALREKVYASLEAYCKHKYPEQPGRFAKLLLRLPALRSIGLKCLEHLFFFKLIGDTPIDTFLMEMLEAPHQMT

Take `COc1ccc(C(=O)N2CCN(CC(=O)N3CCOCC3)CC2)cc1`: the Potency result in [1], in assay [2], in assay [3], in assay [4], in assay [5] and in assay [6] was “inactive” each time.

Turning to `CCCCC`, the Potency entry in assay [1], in assay [7], in [3], in assay [4], in assay [5] and in [6] was “inactive” throughout. Also, in assay [8], the Potency entry is “inactive”.

For `CCCCCCOC(=O)NC(=N)c1ccc(NCc2nc3cc(C(=O)N(CCC(=O)OCC)c4ccccn4)ccc3n2C)cc1`, the Potency is 29.8 µM (active) in assay [1], 19 µM (active) in [7] and 11.9 µM (active) in [5]. Moreover, the Potency entry in [4] is “inactive”.

Consider `CCCCCCCCCCCCN1CCCCCC1=O`, for which the Potency in assay [1] is 30.9 µM (active); in assay [7] it was 54.9 µM (active). Moreover, the Potency entry in assay [3], in assay [4] and in assay [5] was “inactive” in each case.

Take `O=C(NCCO[N+](=O)[O-])c1cccnc1`: the Potency result in assay [1], in assay [9], in assay [7], in assay [4], in [10] and in assay [8] was “inactive” each time.

In the case of `CN(C)CCN(Cc1ccsc1)c1ccccn1`, the Potency result in assay [1], in assay [9], in assay [7], in [3], in assay [4] and in [10] was “inactive” throughout. For the same compound, the Potency entry in assay [6] and in assay [8] was “inactive” each time.

`Cc1ccc(C(C)OC(=O)C2(C)CCC(C(=O)O)C2(C)C)cc1` (stereo not drawn): the Potency entry in assay [1], in assay [9], in [7], in assay [4], in [10] and in [6] was “inactive” each time. Besides, the Potency result in [8] was “inactive”.

As for `CCCOC(C(=O)OC1CCN(C)CC1)(c1ccccc1)c1ccccc1`, the Potency entry in [1], in [7], in assay [3], in assay [4] and in assay [10] was “inactive” in each case. In addition, the Potency in [5] is 13.3 µM (active).

On to `CC(CC=O)c1ccccc1` (stereo not drawn), for which the Potency entry in assay [1], in assay [9], in assay [7], in assay [3], in assay [10] and in assay [6] was “inactive” throughout.

As for `Nc1c(CC(=O)O)cccc1C(=O)c1ccc(Br)cc1`, the Potency entry in assay [1], in [9], in [7], in [3], in [4] and in assay [10] was “inactive” each time. For the same compound, in assay [6], the Potency entry was “inactive”.

Consider `C[C@@H]1C[C@H]2[C@@H]3CCC4=CC(=O)C=C[C@]4(C)[C@@]3(F)[C@@H](O)C[C@]2(C)[C@@]1(O)C(=O)COC(=O)c1ccncc1`, for which the Potency result in assay [1], in [2], in assay [3], in [4], in assay [10] and in assay [6] was “inactive” throughout. Besides, the Potency result in assay [8] was “inactive”.

Turning to `Brc1c2ccccc2c(Br)c2ccccc12`, the activity change, negative = cytotoxicity in assay [1] was 13.8% [at 5.95 µM]. Further, in assay [9], the viability change, negative = cytotoxic was -26.5% [at 6.95 µM]. In addition, in assay [2], the Potency is 0.882 µM (active). In addition, in [6], the activation was -11.4% [at 6.97 µM].

For `COc1ccnc(CS(=O)c2nc3ccc(OC(F)F)cc3[nH]2)c1OC` (stereo not drawn), the Potency result in [1], in assay [9], in assay [3], in assay [4], in [6] and in assay [8] was “inactive” in each case.

On to `C[C@H]1C[C@H]2[C@@H]3CCC4=CC(=O)C=C[C@]4(C)[C@@]3(Cl)[C@@H](O)C[C@]2(C)[C@@]1(O)C(=O)CO`, for which the Potency result in assay [1], in [9], in assay [2], in [3], in assay [4] and in assay [10] was “inactive” each time. In addition, the Potency entry in assay [6] was “inactive”.

`CCCCC(=O)OCC(=O)[C@H]1[C@H](C)C[C@H]2[C@@H]3C[C@H](F)C4=CC(=O)C=C[C@]4(C)[C@@]3(F)[C@@H](O)C[C@@]21C`: the Potency entry in assay [1], in [9], in [3], in assay [10], in assay [6] and in assay [8] was “inactive” each time.

With `Nc1ccc([N+](=O)[O-])c(C(F)(F)F)c1`, the Potency result in [1], in [9], in [2], in assay [3], in assay [4] and in [10] was “inactive” each time. Also, the Potency entry in [6] and in assay [8] was “inactive” in each case.

For the compound `CC(C)(C)Cl`, the Potency result in [1], in assay [9], in [3], in assay [4], in assay [10] and in assay [6] was “inactive” in each case. For the same compound, the Potency entry in assay [8] was “inactive”.

As for `C=C(C)C(=O)OCCOCC`, the Potency entry in assay [1], in assay [9], in assay [2], in assay [3], in [4] and in [10] was “inactive” each time. Moreover, the Potency result in assay [8] was “inactive”. Moreover, the Potency in assay [6] was 49.2 µM (active).

For `CCCCCCc1ccc(-c2ccc(C#N)cc2)cc1`, the Potency entry in [1], in [9], in assay [2], in [4], in [10] and in [6] was “inactive” each time.

Turning to `C=CC1CC2C=CC1C2` (stereo not drawn), the Potency entry in assay [1], in assay [9], in assay [2], in assay [3], in [4] and in assay [10] was “inactive” each time. The Potency result in assay [6] and in [8] was “inactive” each time.

On to `N=c1ccn2c(n1)O[C@H]1[C@H](O)[C@@H](CO)O[C@H]12`, for which the Potency result in assay [1], in [2], in assay [3], in assay [4], in [10] and in assay [6] was “inactive” throughout. Moreover, in [8], the Potency entry was “inactive”.

In the case of `COC(=O)c1ccc(I)cc1S(=O)(=O)NC(=O)Nc1nc(C)nc(OC)n1`, the Potency entry in assay [1], in [9], in [2], in assay [3], in [4] and in assay [6] was “inactive” in each case.

In the case of `CC1CCC(=O)C1=O` (stereo not drawn), the Potency result in assay [2], in assay [3], in assay [10], in [6] and in [8] was “inactive” throughout.

With `CC1=CC[C@H](C(C)C)C=C1`, the Potency result in [1], in assay [2], in assay [3], in [4], in [10] and in assay [6] was “inactive” each time. Moreover, the Potency entry in assay [8] was “inactive”.

Turning to `O=C(O)c1ccccc1Cl`, the Potency result in assay [1], in assay [9], in [2], in [3], in assay [10] and in assay [6] was “inactive” in each case. For the same compound, the Potency entry in [8] is “inactive”.

In the case of `CC/C=C\CCOC(=O)CC`, the Potency result in assay [1], in [9], in assay [2], in assay [3], in assay [10] and in assay [6] was “inactive” in each case. In addition, the Potency result in assay [8] is “inactive”.

With `CC(C)CC(=O)C1C(=O)c2ccccc2C1=O`, the Potency result in assay [1], in assay [2], in [3] and in [6] was “inactive” in each case. For the same compound, the Potency in [5] was 17.2 µM (active).

The record behind these values is PubChem BioAssay (Tox21).
